Source: PubChem BioAssay (National Center for Advancing Translational Sciences (NCATS))
An excerpt weighted towards active compounds, which were near 21% of everything screened.
Pf growth 48h – P. falciparum growth inhibition at 48 hours (one generation). P. falciparum luciferase growth in erythrocytes, 48 h. Potency, µM (top dose mostly 28.7 µM), inactives show top-dose activity change, negative = inhibition, hits mostly inhibitors. 310,000 tested, 5.9% active. AID 504832; active = well fitted inhibition curve with a large enough effect; inconclusive = small, poorly fitted or top-dose-only effect, or another doubt; inactive = no such curve, though single readings can be large or run the other way; also: potency is read from the fitted curve at half-maximal effect; % is scaled to controls: 0 for no effect and ±100 for the full control effect
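Parasite viability was followed by luminescence of a genomically integrated firefly luciferase. Cultures held 0.1% parasitemia at 2% hematocrit (final), incubated under 5% CO2 at 37 C.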
Pf growth 96h – inhibits malaria parasite growth, 96 h; P. falciparum luciferase reporter growth, 96 h; Potency, µM (highest dose often 28.7 µM), without a hit: top-dose activity change, negative = inhibition, most hits filed as inhibitors; 320,000 tested, 6.9% active; active = well fitted inhibition curve with a large enough effect; inconclusive = small, poorly fitted or top-dose-only effect, or another doubt; inactive = no such curve, though single readings can be large or run the other way; also: potency is read from the fitted curve at half-maximal effect; % is scaled to controls: 0 for no effect and ±100 for the full control effect
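Two-generation exposure (96 h) targets delayed-death phenotype. Reporter parasites carrying integrated firefly luciferase, in red cells at 2% hematocrit and 0.05% parasitemia final, kept at 37 C, 5% CO2; luminescence loss indicates inhibition.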
SARS PLP yeast – inhibitors of SARS-CoV papain-like protease in yeast. S. cerevisiae expressing SARS-CoV PLpro, growth rescue. 330,000 tested, 0.19% active. AID 485353. Potency, µM (titrated, usually from 32.9 µM), inactives show at the top dose activity, positive = growth rescue, actives largely listed as activators; also: potency is read from the fitted curve at half-maximal effect; 0% is about no effect; nearly all actives have a fitted effect of over 55% in size
NS1 inh – influenza NS1 inhibition; 270,000 tested, 0.4% active; Potency, µM (series often up to 46.1 µM), for the others: at the top dose activity, positive = more growth; also: potency is read from the fitted curve at half-maximal effect; actives are rising curves; nearly all actives have a fitted effect of over 50% in size
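In this qHTS, NS1 from influenza A is expressed in budding yeast, where it slows growth. Cells are switched from glucose to 2% galactose medium (pH 6.0, -URA), treated with compound, and growth recovery is read at OD600.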
Shiga inhibitor – inhibitors of Shiga toxin in Vero cells | 290,000 tested, 9.2% active | AID 2315 | Vero cells, Shiga toxin protein synthesis inhibition reporter | inhibition, % at 38.7 µM; in the data active = inhibition mostly above about 28%, no sharp cut-off; inactive = mostly below about 43%; also: 0% is about no effect
CHX counter – counter-screen hit for Shiga toxin inhibitors, cycloheximide; cell reporter, cycloheximide protein synthesis inhibition counterscreen; max response, %; 300,000 tested, 12% active; AID 2314; in the data active = max response mostly above about 13%, no sharp cut-off; inactive = mostly below about 14%; also: read at 38.3 µM for the half of the compounds with a filed dose; 0% is about no effect
* marks the source's active call; other numbers are inactive results; i = inactive; ? = inconclusive; nt = no result shown. Unless noted, calls follow the shape of the full dose curve.

SMILES	Pf growth 48h	Pf growth 96h	SARS PLP yeast	NS1 inh	Shiga inhibitor	CHX counter
C/C(CC(=O)Nc1ccc2c(c1)OCCO2)=N\NC(=O)c1cccc(O)c1	28%	?	-7%	2%	84*	33*
CN1CCN(c2cc(-c3cc(O)c4ncccc4c3)ccn2)CC1	12µM*	?	1%	nt	nt	nt
O=C(/C=C/c1ccccc1)NC(=S)Nc1ncccn1	0%	-3%	-1%	-3%	51*	25*
CCc1nc2ccccc2c(C(=O)Oc2ccc(C(=O)OC)cc2)c1C	20%	16%	-4%	-5%	-15	-3
Cc1ccccc1-c1nc(CN2CCCC2c2ccc(F)cc2)c(C)o1 (stereo not given)	10µM*	17%	0%	5%	-10	1
COc1ccccc1CC(=O)NNC(=O)c1ccco1	-2%	?	-1%	4%	3	-2
CN1CCCN(C(=O)c2cccc(Br)c2)CC1	-8%	?	2%	22%	-3	1
C[C@H](NC(=O)[C@@H]1CSC2c3ccccc3C(=O)N21)C(=O)NCCc1ccc(F)cc1 (stereo not given in full)	0%	-28%	4%	?	18	8
COc1ccc(CCNC(=O)C(=O)N2CCCCC2)cc1OC	34%	-9%	-6%	7%	7	-1
CC1(C)CC(NC(=O)CCc2nnc(CCCCc3ccccc3)o2)CCO1 (stereo not given)	-20%	10µM*	1%	-3%	5	-2
CCOC(=O)/C=C/C(=O)OCC(=O)N1CCN(C(=O)c2ccco2)CC1	40%	1%	1%	2%	27	9.0*
Cc1cc(-c2ccc(C(=O)O)s2)cnc1N	264%	162%	-6%	nt	76*	43*
CC(=O)N1CCN(C(=O)C(Cc2c[nH]c3ccccc23)NC(=O)c2ccccc2Cl)CC1 (stereo not given)	-14%	-22%	7%	-7%	24	-3
CCOc1ccc([C@@H]2CC=C(C(=O)O)CN2S(=O)(=O)c2ccc(C)cc2)cc1	?	?	7%	nt	nt	nt
COc1ccc(-c2nn(-c3ccccc3)cc2N)cc1	198%	33%	-1%	nt	183*	61*
Cc1nc(CNS(=O)(=O)c2ccc(F)cc2)cs1	15%	-21%	-1%	0%	-6	2
O=C(CSc1ncnc2nc[nH]c12)c1ccc([N+](=O)[O-])cc1	?	?	0%	1%	-2	2
CC(=O)c1cc(CN2CCN(C3CCCCC3)C(CCO)C2)cs1 (stereo not given)	-1%	-6%	0%	-1%	-17	0
CC1(C)C=C(c2ccc(C(=O)O)s2)CC(C)(C)N1	-2%	74%	8%	11%	6	-4
CCOC(=O)c1c[nH]c2cc(OCC(C)C)c(OCC(C)C)cc2c1=O	0.054µM*	0.038µM*	nt	nt	nt	nt
COc1ccc(CC(=O)Oc2ccc(F)cc2)cc1	10%	-6%	-14%	-5%	-1	1
O=C(NC1CC2CCCC(C1)N2Cc1ccco1)NC12CC3CC(CC(C3)C1)C2 (stereo not given)	?	?	-4%	-5%	2	-3
COc1ccc(-c2nc(CN3CCCCC3c3cccnc3)c(C)o2)c(F)c1 (stereo not given)	9.3µM*	?	-1%	4%	-2	-4
COc1ccc(-c2cn(Cc3ccc([N+](=O)[O-])cc3)nn2)cc1	13%	41%	-3%	-18%	24*	10
Cc1ccc(Nc2cc(C)nc(-c3ccccc3)n2)cc1	174%	7%	-6%	-41%	91*	42*
SMILES	Pf growth 48h	Pf growth 96h	SARS PLP yeast	NS1 inh	Shiga inhibitor	CHX counter
Cc1ccc(S(=O)(=O)N=C2SCCCS2)cc1	-4%	-29%	2%	-5%	26	3
CC(C)(C)[C@H]1COC(=O)CCC/C=C/C[C@H](CC(=O)N(CCO)Cc2ccccc2)C(=O)N1	nt	nt	2%	nt	nt	nt
COCCOc1ccc(C(F)(F)F)cc1NC(=O)COC(=O)c1ccc(N2CCCC2=O)cc1	nt	nt	5%	nt	nt	nt
O=C(CCc1nnc(-c2ccccc2)o1)NCC1CCN(C2CCCC2)CC1	25%	-22%	0%	7%	-1	4
CC(C)CCNC(=O)c1cc(C(=O)c2cc(F)ccc2O)cn(CCC(C)C)c1=O	1.5µM*	?	0%	nt	3	-2
CC(=O)c1ccc(N2CCN(C(=O)C(=O)c3cn(CC(=O)N4CCCCCC4)c4ccccc34)CC2)cc1	?	?	23%	?	-2	2
Cc1ccc(Nc2cc(C)nc(-c3ccccc3O)n2)cc1	nt	114%	-27%	-18%	95*	29*
CC1Cn2c(nnc2-c2cc3ccccc3cc2O)S1 (stereo not given)	1.7µM*	nt	10%	0%	-7	8
O=C(Cn1c(=O)oc2ccccc21)Nc1ccccc1Cl	77%	?	3%	-9%	nt	1
Cc1cc(OC(=O)CCNC(=O)OC(C)(C)C)c2c3c(c(=O)oc2c1)CCC3	4.7µM*	4.7µM*	-6%	12%	21	-2
O=C(Nc1ccccc1)c1ccc(-c2ccccc2)s1	227%	18%	-1%	nt	100*	39*
COc1ccc(S(=O)(=O)N2CCCCCC2)cc1C(=O)N(C)Cc1ccc(F)cc1	?	-7%	nt	nt	nt	nt
Cc1ccc(Cn2cc(-c3ccccc3)nn2)cc1	97%	146%	-7%	-40%	86*	57*
Cc1oc(-c2ccccc2Cl)nc1CN1CCCCC1c1cccnc1 (stereo not given)	12µM*	?	0%	4%	-5	-2
CC(NC(=O)/C(C#N)=C/c1cn(-c2ccccc2)nc1-c1ccc(F)cc1)c1ccccc1 (stereo not given)	?	?	11%	6%	-10	-6
COc1ccc(-c2cn(-c3ccccc3)nc2CO)cc1	57%	110%	-3%	-20%	111*	37*
O=C(c1cc2ccccc2cc1O)N1CCN(c2ccccn2)CC1	?	?	1%	-8%	-5	-2
Cc1nonc1C1CCCN1Cc1nc(-c2ccccc2Cl)oc1C (stereo not given)	?	100%	-1%	-5%	-4	-2
CC(C)c1ccc(OCC(=O)Nc2ccc3oc(=O)ccc3c2)cc1	-14%	3.3µM*	-4%	-3%	3	-3
COCCNC(=O)c1ccc(C(=O)C(=O)c2ccccc2)cc1	-18%	52%	-5%	4%	10	23
Cn1cccc1C(=O)C(=O)Nc1ccc(F)c(F)c1	326%	i	2%	nt	82*	45*
CN1CCN(C(=O)c2cccc(-c3cc(O)c4ncccc4c3)c2)CC1	10µM*	10µM*	6%	nt	nt	nt
C[C@H](NC(=O)[C@@H]1CSC2c3ccccc3C(=O)N21)C(=O)NCCc1ccccc1 (stereo not given in full)	50%	96%	19%	-7%	51*	43*
